PAX8 inh HTS: inhibitors of PAX8-driven TPO luciferase reporter, primary screen, RMG-I cells, single concentration; actives 1.2% (n = 360,000); inhibition, % at 12.6 µM; SteadyGlo, 24 h; AID 652154, 2013;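 active means mean replicate inhibition at least 60% with every replicate also reaching 60%; inconclusive means only one of the two criteria is met; inactive means mean below 60% and not all replicates reaching 60%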;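 further: luciferase light reporting Pax8 driven TPO promoter activity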
EWS-Fli inh: EWS/Fli-driven NR0B1 reporter inhibitors, primary screen, A673 cells, NR0B1 luciferase, luminescence, MLPCN library. viability-normalised. inhibition, % at 12.6 µM. actives 0.67% (n = 350,000). AID 651661, 2012;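 active means mean inhibition of at least 50% after viability correction, with every replicate also passing that limit; inconclusive means mean reaches 50% but only one of two replicates passes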;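 further: firefly luciferase signal divided by Alamar Blue viability fluorescence both relative to DMSO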
CFTR F508del cor: F508del CFTR correction, initial screen, CFBE line, single point; CFBE cells, YFP halide quenching; stimulated with forskolin plus potentiator P3; % fluorescence drop versus neutral controls; activity (quench increase), % at 7.58 µM; actives 0.36% (n = 350,000);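 active means mean added fluorescence quench of at least 8% versus neutral control, with both replicates also reaching 8%; inconclusive means only one of the mean or replicate conditions met; inactive means mean below 8% and not both replicates reaching 8%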;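 further: cells transiently co-express mutant CFTR-F508del with the halide-sensitive YFP; corrector assay measuring rescue of mutant channel to the surface after 24 h compound exposure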
FXN GAA850 act: FXN promoter activators, primary screen, cell-based, luciferase luminescence, HEK293 lucGAA850; AID 540364, 2011; actives 0.56% (n = 360,000); activation, % at 6 µM; HEK293 lucGAA850 FXN promoter luciferase reporter, 24 h; percent of 10 µM SAHA response;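 active means activation above the average of all compounds screened plus 3 SD, cutoff fixed separately per campaign, cut at about 7.5% in these data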
HIV Env fusion: inhibitors of HIV-1 Env-driven cell-cell fusion, primary screen, HeLa-JRFL effector, CEM21 target cells, luciferase; inhibition, % at 12.3 µM; actives 1.1% (n = 360,000); AID 651610, 2012;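 active means mean replicate inhibition score of at least 50 and every replicate individually at or above 50; inconclusive means only one of the two criteria met; inactive means mean below 50 and not all replicates reaching 50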
A number is an active result; 0 = inactive; ? = inconclusive; - = no result shown; ! = not confirmed by another sample; [ ] = remark or other dose. Hits are enriched below; roughly 2.5% of the tested compounds scored in any of these assays.

SMILES	PAX8 inh HTS	EWS-Fli inh	CFTR F508del cor	FXN GAA850 act	HIV Env fusion
COc1ccc2c3c([nH]c2c1)[C@@H](CO)N(Cc1cccc(Cl)c1)CC31CCN(C(C)=O)CC1	-	0	0	-	-
Cc1cc(C)nc(Nc2nc(C(N)Cc3ccc(F)cc3)cs2)n1 (stereo not drawn)	84	0	0	0	0
C[C@@]12C(=O)Nc3ccccc3C(=O)N1[C@H]1c3cc(Br)ccc3OC[C@@H]1[C@@H]2c1ccccc1	0	56	0	0	0
C[C@H](CO)N1C[C@H](C)[C@H](CN(C)Cc2ccc(-c3ccccc3)cc2)Oc2c(NS(=O)(=O)c3ccc(F)cc3)cccc2C1=O	64.7	0	0	-	0
C[C@H](CO)N1C[C@H](C)[C@H](CN(C)S(=O)(=O)c2cccc(F)c2)Oc2cc(Br)ccc2S1(=O)=O	0	0	0	0	77.6![16.7 µM]
CCC(=O)N[C@@H]1CC[C@@H](CCn2cc(-c3cccc(OC)c3)nn2)O[C@H]1CO	0	0	0	-	0
O=C(NCc1cccc(F)c1)[C@@H]1[C@@H](CO)[C@@H]2Cn3c(ccc(-c4cccnc4)c3=O)[C@H]1N2CC1CC1	0	0	-	-	67.1[16.7 µM]
Cc1ccc(NC(=O)Nc2ccc(C(=O)N3CCOCC3)cc2)cc1	0	-	-	0	0
Cc1ccc(S(=O)(=O)NCCC(=O)NNC(=O)c2ccccc2Cl)cc1C	0	0	0	0	0
CC(C)NC(=O)Nc1ccc2c(c1)C(=O)N([C@@H](C)CO)C[C@@H](C)[C@@H](CN(C)C(=O)Nc1ccc(F)cc1)OCCCC[C@@H](C)O2	0	0	0	-	80.3[16.7 µM]
CO[C@H]1CN(C)C(=O)c2cc(NS(=O)(=O)c3cccc(C)c3)ccc2OC[C@@H](C)NC[C@H]1C	-	0	0	-	0
c1coc(-c2nc3ccccc3s2)c1	0	0	11	0	0
C/C1=C\CCC2C(/C=C(\C)CC1)OC(=O)C2CN1CCCCC1 (stereo not drawn)	68.0	0	0	0	0
C[C@@H]1CCCCO[C@H](CN(C)C(=O)Nc2ccc(F)cc2)[C@H](C)CN([C@H](C)CO)C(=O)c2cc(NC(=O)Nc3ccc(F)cc3)ccc2O1	0	0	0	-	0
Cc1ccc(S(=O)(=O)N(C)C[C@@H]2OCCCC[C@H](C)Oc3ccc(NS(=O)(=O)c4ccc(F)cc4)cc3C(=O)N([C@@H](C)CO)C[C@@H]2C)cc1	0	0	0	-	0
Cc1ccc(NC2=CC(=O)C(=O)c3ccccc32)cc1	0	-	-	0	0
COc1ccc(N(CC(=O)NCCSc2ccc(C)cc2)S(=O)(=O)c2ccccc2)c(OC)c1	0	0	0	0	0
C=C1C(=O)O[C@H]2C1CC[C@@](C)(O)C13C=CC(C)(C21)C1(C3)C(=O)O[C@@H]2C3C(C)=CCC3[C@](C)(O)C[C@H](OC(C)=O)C21 (stereo partly drawn)	87	0	0	0	0
CC(C)CC(COCc1cccc(Cl)c1)N1CCN(C(=O)c2ccc(C(F)(F)F)cc2)CCC1=O (stereo not drawn)	0	0	0	0	59
C[C@@H]1CNC(=O)c2c(C(=O)N(C)Cc3ccccc3)ncn21	0	0	0	-	137
O=C(NCc1ccccc1)C(c1ccccc1)N(Cc1ccccc1)C(=O)Cc1ccccc1 (stereo not drawn)	79	71	0	-	0
C[C@H]1CNC(=O)c2c(C(=O)N3CCN(c4ccccc4)CC3)ncn21	0	0	0	-	79
C[C@@H]1CN([C@@H](C)CO)S(=O)(=O)c2ccc(C#Cc3ccc(F)cc3)cc2O[C@H]1CN(C)S(=O)(=O)c1ccc(F)cc1	-	0	0	-	0
C[C@H]1CCCCO[C@@H](CN(C)Cc2ccncc2)[C@@H](C)CN([C@@H](C)CO)C(=O)c2cc(NC(=O)Nc3cccc4ccccc34)ccc2O1	-	0	0	-	69.9[16.7 µM]
COc1cc(/C=C/c2ccc3c(Br)cc(Br)c(O)c3n2)ccc1O	73	0	0	0	0
SMILES	PAX8 inh HTS	EWS-Fli inh	CFTR F508del cor	FXN GAA850 act	HIV Env fusion
COc1cc(C2c3cc4c(cc3OC(NNC(N)=O)C2C)OCO4)cc(OC)c1OC (stereo not drawn)	74.6	53.6	0	0	0
O=C(c1ccncc1)N1C[C@@H]2[C@H](c3ccccc31)[C@@H](CO)N2C(=O)c1ccccn1	0	0	0	-	-
CCOC(=O)CN(C(=O)CSc1nnc(Cc2ccccc2)n1-c1ccc(C)cc1)c1ccccc1	-	-	-	0	-
CS(=O)(=O)Nc1ccc2c(c1)[C@@H]1C[C@H](CC(=O)NCc3cccnc3)O[C@@H](CO)[C@@H]1O2	0	0	0	-	0
Cc1ccc(S(=O)(=O)Nc2ccc3c(c2)C(=O)N([C@@H](C)CO)C[C@@H](C)[C@H](CN(C)Cc2ccc(C(F)(F)F)cc2)OCCCC[C@@H](C)O3)cc1	107.6	0	0	-	107.8[16.7 µM]
O=C(CNC(=O)c1cccc(-n2cccc2)c1)Nc1ccccc1Br	0	0	0	0	69.8
CCCOc1ccc(C(=O)CCN2CCCCC2)cc1	-	-	-	0	-

From PubChem
